# Experimental data from PubChem BioAssay (Tox21).
# Inconclusive results are not listed. Active and inactive are the calls of the source. Calls follow the shape of the dose curve; as a rule, active = well fitted inhibition curve with a large enough effect in the repeat runs; inconclusive = weak or mixed curves; inactive = no such curve, though single readings can be large or run the other way.
# Target: Cytochrome P450 2C19 (Homo sapiens) (UniProt P33261)
# Experiment: Cytochrome P450 Family 2 Subfamily C Member 19 (CYP2C19) small molecule antagonists: luciferase reporter qHTS assay (AID 1671197); also: nearly all actives have a fitted effect of over 65% in size
# Conditions: P450-Glo CYP2C19 enzyme, luciferin luminescence, 1 h; series mostly up to 115 µM; activity change, negative = inhibition: at the top concentration
# Outline: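 Relative luminescence units recorded 20 min after the detection reagent stopped a 1 h, 37C CYP2C19 reaction on proluciferin substrate, which was started by NADPH regeneration following 10 min room-temperature compound preincubation; ketoconazole positive control.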
# % is scaled to controls: 0 for no effect and ±100 for the full control effect; potency is read from the fitted curve at half-maximal effect.
# Cytochrome P450 2C19 (Homo sapiens), sequence (P33261 whole entry, looked up): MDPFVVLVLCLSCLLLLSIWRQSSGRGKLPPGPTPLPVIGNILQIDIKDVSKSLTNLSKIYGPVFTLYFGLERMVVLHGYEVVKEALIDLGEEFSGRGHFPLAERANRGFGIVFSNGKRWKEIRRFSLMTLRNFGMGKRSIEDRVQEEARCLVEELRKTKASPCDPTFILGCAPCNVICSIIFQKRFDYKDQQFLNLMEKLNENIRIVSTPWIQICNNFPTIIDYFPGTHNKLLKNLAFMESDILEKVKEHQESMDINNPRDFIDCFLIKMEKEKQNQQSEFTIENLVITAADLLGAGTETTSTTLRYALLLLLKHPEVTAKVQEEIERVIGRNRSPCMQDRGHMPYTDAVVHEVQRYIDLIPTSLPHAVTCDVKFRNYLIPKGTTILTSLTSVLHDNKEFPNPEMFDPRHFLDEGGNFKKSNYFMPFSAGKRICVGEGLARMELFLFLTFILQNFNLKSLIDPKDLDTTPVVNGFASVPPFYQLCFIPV
SMILES,Potency,"activity change, negative = inhibition"
C=CC(C)(O)CC/C=C(\C)CCC=C(C)C (stereo unspecified),17.8 µM (active),
Cc1cc(NS(=O)(=O)c2ccc(N)cc2)nc(C)n1,,23% [at 52.9 µM] (inactive)
CCC(=O)O[C@]1(C(=O)SCF)[C@H](C)C[C@H]2[C@@H]3C[C@H](F)C4=CC(=O)C=C[C@]4(C)[C@@]3(F)[C@@H](O)C[C@@]21C,,-0.102% [at 52.9 µM] (inactive)
FC(F)(F)C(F)(F)C(F)(F)C(F)(F)C(F)(F)C(F)(F)C(F)(F)C(F)(F)Br,,18.2% [at 52.9 µM] (inactive)
CCN(CC)CC1CCCCN1CC(=O)N1c2ccccc2C(=O)Nc2cccnc21 (stereo unspecified),,17.3% [at 52.9 µM] (inactive)
CCCN(CCC)C(=O)C(CCC(=O)O)NC(=O)c1ccccc1 (stereo unspecified),,12.4% [at 52.9 µM] (inactive)
C[C@@H]1CN(c2c(F)c(N)c3c(=O)c(C(=O)O)cn(C4CC4)c3c2F)C[C@H](C)N1,,45.2% [at 23.6 µM] (inactive)
Cc1c(C(=O)NCCO)[n+](=O)c2ccccc2n1[O-],,-8.13% [at 52.9 µM] (inactive)
CC1(C)S[C@@H]2[C@H](NC(=O)C(C(=O)O)c3ccccc3)C(=O)N2[C@H]1C(=O)O (stereo partly specified),,0.0513% [at 52.9 µM] (inactive)
CCN(CC)CCNC(=O)COc1ccc(Cl)cc1,,14.8% [at 52.9 µM] (inactive)
CO[C@@]1(NC(=O)CSCC#N)C(=O)N2C(C(=O)O)=C(CSc3nnnn3C)CS[C@@H]21,,13.6% [at 52.9 µM] (inactive)
CCOC(=O)c1ccccc1O,,11.3% [at 52.9 µM] (inactive)

# Target: Cytochrome P450 2C9 (Homo sapiens) (UniProt P11712)
# Experiment: Cytochrome P450 Family 2 Subfamily C Member 9 (CYP2C9) small molecule antagonists: luciferase reporter qHTS assay (AID 1671198); also: nearly all actives have a fitted effect of over 50% in size
# Conditions: P450-Glo CYP2C9 enzyme assay, luciferin luminescence; series mostly up to 53 µM; activity change, negative = inhibition: at the top concentration
# Outline: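 CYP2C9 activity was measured with a P450-Glo proluciferin substrate. Enzyme–substrate mix was held with compound for 10 min at room temperature, then NADPH regeneration solution was added for 1 h at 37C. Luciferin product was read as luminescence.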
# Cytochrome P450 2C9 (Homo sapiens), sequence (P11712 whole entry, looked up): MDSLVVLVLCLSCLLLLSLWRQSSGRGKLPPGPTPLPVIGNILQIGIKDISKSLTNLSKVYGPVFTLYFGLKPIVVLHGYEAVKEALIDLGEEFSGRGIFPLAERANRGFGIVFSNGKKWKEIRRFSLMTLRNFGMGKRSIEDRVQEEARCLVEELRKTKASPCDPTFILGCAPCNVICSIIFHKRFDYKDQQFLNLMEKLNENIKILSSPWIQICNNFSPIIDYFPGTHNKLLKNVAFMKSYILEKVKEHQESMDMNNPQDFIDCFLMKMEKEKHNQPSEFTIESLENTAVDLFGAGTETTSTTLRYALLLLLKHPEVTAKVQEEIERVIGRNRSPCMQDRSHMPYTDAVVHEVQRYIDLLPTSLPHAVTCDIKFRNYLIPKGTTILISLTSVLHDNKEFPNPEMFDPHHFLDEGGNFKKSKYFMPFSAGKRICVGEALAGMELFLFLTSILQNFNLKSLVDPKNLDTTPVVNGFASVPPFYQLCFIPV
SMILES,"activity change, negative = inhibition",Potency
CCC(=O)Nc1ccc(O)cc1,-0.35% (inactive),
O=c1[nH]cnc2c1ncn2[C@@H]1O[C@H](CO)[C@@H](O)[C@H]1O,3.09% (inactive),
NS(=O)(=O)c1cc(-c2nn[nH]n2)c(NCc2cccs2)cc1Cl,,24.5 µM (active)
OCc1ccccc1O,-22.7% (inactive),
C[C@@H]1CN(c2c(F)c(F)c3c(=O)c(C(=O)O)cn(C4CC4)c3c2F)C[C@H](C)N1,4.5% [at 23.6 µM] (inactive),
CC(=O)N(CC(O)CN(C(C)=O)c1c(I)c(C(=O)NCC(O)CO)c(I)c(C(=O)NCC(O)CO)c1I)c1c(I)c(C(=O)NCC(O)CO)c(I)c(C(=O)NCC(O)CO)c1I (stereo unspecified),7.77% (inactive),
CC(C)O,-0.923% [at 115 µM] (inactive),
CN1CCN(c2c(F)cc3c(=O)c(C(=O)O)cn(CCF)c3c2F)CC1,6.16% (inactive),
NC/C=C/C(=O)O,-3.07% (inactive),
COc1ccccc1N1CCN(CCCNc2cc(=O)n(C)c(=O)n2C)CC1,5.12% (inactive),
C=CC(C)(O)CC/C=C(\C)CCC=C(C)C (stereo unspecified),,31.7 µM (active)
Cc1cc(NS(=O)(=O)c2ccc(N)cc2)nc(C)n1,-2.89% (inactive),
CCC(=O)O[C@]1(C(=O)SCF)[C@H](C)C[C@H]2[C@@H]3C[C@H](F)C4=CC(=O)C=C[C@]4(C)[C@@]3(F)[C@@H](O)C[C@@]21C,,4.9 µM (active)
C[C@@H]1CN(c2c(F)c(N)c3c(=O)c(C(=O)O)cn(C4CC4)c3c2F)C[C@H](C)N1,12.9% [at 23.6 µM] (inactive),
Cc1c(C(=O)NCCO)[n+](=O)c2ccccc2n1[O-],-0.0779% (inactive),
COc1ccccc1OCC(O)COC(N)=O (stereo unspecified),13.6% (inactive),
CCOC(=O)[C@H](CCc1ccccc1)N[C@@H](C)C(=O)N1Cc2cc(OC)c(OC)cc2C[C@H]1C(=O)O,,15.5 µM (active)
CCOC(=O)c1ccccc1O,12% (inactive),

# Target: Cytochrome P450 1A2 (Homo sapiens) (UniProt P05177)
# Experiment: Cytochrome P450 Family 1 Subfamily A Member 2 (CYP1A2) small molecule antagonists: luciferase reporter qHTS assay (AID 1671199); also: nearly all actives have a fitted effect of over 50% in size
# Conditions: P450-Glo CYP1A2 enzyme, luciferin luminescence, 1 h; series mostly up to 53 µM; activity change, negative = inhibition: at the top concentration
# Outline: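 CYP1A2 turnover of a luminogenic substrate was quantified after 1 h with NADPH regeneration at room temperature. Furafylline served as positive control.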
# Cytochrome P450 1A2 (Homo sapiens), sequence (P05177 whole entry, looked up): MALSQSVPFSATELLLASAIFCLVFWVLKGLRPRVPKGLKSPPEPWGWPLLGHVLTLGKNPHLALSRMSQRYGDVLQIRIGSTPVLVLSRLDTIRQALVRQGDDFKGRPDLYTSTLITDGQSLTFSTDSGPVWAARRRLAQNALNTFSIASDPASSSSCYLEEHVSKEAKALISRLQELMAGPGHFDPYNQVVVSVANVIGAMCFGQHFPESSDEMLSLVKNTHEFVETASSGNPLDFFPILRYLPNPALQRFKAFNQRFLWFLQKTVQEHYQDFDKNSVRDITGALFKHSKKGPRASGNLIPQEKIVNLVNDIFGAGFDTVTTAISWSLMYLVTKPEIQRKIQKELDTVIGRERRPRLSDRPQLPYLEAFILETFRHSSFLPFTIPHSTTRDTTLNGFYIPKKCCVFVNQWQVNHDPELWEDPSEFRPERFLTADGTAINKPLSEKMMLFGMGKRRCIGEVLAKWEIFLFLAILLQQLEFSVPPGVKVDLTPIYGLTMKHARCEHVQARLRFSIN
SMILES,"activity change, negative = inhibition",Potency
CCC(=O)Nc1ccc(O)cc1,-4.88% (inactive),
CC(=O)Oc1cc(C(C)C)c(OCCN(C)C)cc1C,,5.12 µM (active)
O=c1[nH]cnc2c1ncn2[C@@H]1O[C@H](CO)[C@@H](O)[C@H]1O,15.3% (inactive),
NS(=O)(=O)c1cc(-c2nn[nH]n2)c(NCc2cccs2)cc1Cl,9.75% (inactive),
OCc1ccccc1O,-15.3% (inactive),
C[C@@H]1CN(c2c(F)c(F)c3c(=O)c(C(=O)O)cn(C4CC4)c3c2F)C[C@H](C)N1,7.4% [at 23.6 µM] (inactive),
CC(=O)N(CC(O)CN(C(C)=O)c1c(I)c(C(=O)NCC(O)CO)c(I)c(C(=O)NCC(O)CO)c1I)c1c(I)c(C(=O)NCC(O)CO)c(I)c(C(=O)NCC(O)CO)c1I (stereo unspecified),-2.37% (inactive),
CN1CCN(c2c(F)cc3c(=O)c(C(=O)O)cn(CCF)c3c2F)CC1,14.3% (inactive),
CN1CCN(c2c(F)cc3c(=O)c(C(=O)O)cn4c3c2SCC4)CC1,-1.77% (inactive),
O=c1[nH]c(=O)n([C@H]2C[C@H](O)[C@@H](CO)O2)cc1C(F)(F)F,-15.1% (inactive),
CCCCc1ccc2nc(NC(=O)OC)[nH]c2c1,-22.4% (inactive),
Oc1ccccc1C=NCc1ccccc1,14.3% (inactive),
NC/C=C/C(=O)O,-11.5% (inactive),
COc1ccccc1N1CCN(CCCNc2cc(=O)n(C)c(=O)n2C)CC1,5.28% (inactive),
CS(=O)(=O)c1ccc([C@@H](O)[C@@H](CF)NC(=O)C(Cl)Cl)cc1,-2.63% (inactive),
C=CC(C)(O)CC/C=C(\C)CCC=C(C)C (stereo unspecified),,31.7 µM (active)

SMILES,"activity change, negative = inhibition",Potency
Cc1cc(NS(=O)(=O)c2ccc(N)cc2)nc(C)n1,4.09% (inactive),
CCC(=O)O[C@]1(C(=O)SCF)[C@H](C)C[C@H]2[C@@H]3C[C@H](F)C4=CC(=O)C=C[C@]4(C)[C@@]3(F)[C@@H](O)C[C@@]21C,-11.1% (inactive),
FC(F)(F)C(F)(F)C(F)(F)C(F)(F)C(F)(F)C(F)(F)C(F)(F)C(F)(F)Br,-8.72% (inactive),
CCN(CC)CC1CCCCN1CC(=O)N1c2ccccc2C(=O)Nc2cccnc21 (stereo unspecified),6.71% (inactive),
CCN[C@H]1CN(CCCOC)S(=O)(=O)c2sc(S(N)(=O)=O)cc21,0.412% (inactive),
CCCN(CCC)C(=O)C(CCC(=O)O)NC(=O)c1ccccc1 (stereo unspecified),13.3% (inactive),
CCCCN1C[C@H](O)[C@@H](O)[C@H](O)[C@H]1CO,-2.8% (inactive),
C[C@@H]1CN(c2c(F)c(N)c3c(=O)c(C(=O)O)cn(C4CC4)c3c2F)C[C@H](C)N1,15.6% [at 23.6 µM] (inactive),
COc1ccc(S(=O)(=O)Nc2nnc(CC(C)C)s2)cc1,12.7% (inactive),
Cc1c(C(=O)NCCO)[n+](=O)c2ccccc2n1[O-],-14.7% (inactive),
COc1ccccc1OCC(O)COC(N)=O (stereo unspecified),1.78% (inactive),
CC1(C)S[C@@H]2[C@H](NC(=O)C(C(=O)O)c3ccccc3)C(=O)N2[C@H]1C(=O)O (stereo partly specified),-7.42% (inactive),
CCOC(=O)[C@H](CCc1ccccc1)N[C@@H](C)C(=O)N1Cc2cc(OC)c(OC)cc2C[C@H]1C(=O)O,0.888% (inactive),
CO[C@@]1(NC(=O)CSCC#N)C(=O)N2C(C(=O)O)=C(CSc3nnnn3C)CS[C@@H]21,,24.5 µM (active)
CCOC(=O)c1ccccc1O,5.11% (inactive),
